Results: PubChem BioAssay AID720553 (National Center for Advancing Translational Sciences (NCATS), 2013)
The whole screen tested about 340,000 compounds, of which about 3,300 (0.97%) were called active. Many of the other results were omitted from the sample, so actives are more common in it than they were. Values without a mark were called inactive.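 The calls were made as follows: active = maximum activity change below -70%; inconclusive = maximum activity change from -70% to -50%; inactive = maximum activity change above -50%.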

system: Potassium voltage-gated channel subfamily H member 2, brain isoform KCNH2 3.1 (human); assay: qHTS for Inhibitors of KCHN2 3.1: Mutant qHTS; settings: U2OS KCNH2 3.1, thallium flux FluxOr; hits give low values
Method in brief: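 Measured as rate of thallium-driven FluxOr signal in transduced U2OS cells carrying the 3.1 channel, read kinetically for 2 min upon stimulation; values are rate constants scaled to DMSO control wells.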
% is scaled to controls: 0 for no effect and ±100 for the full control effect.

| SMILES | activity change |
| --- | --- |
| COc1ccc([C@H]2CC(=O)C=C(c3ccc(CO)cc3)C2)cc1 | 22.6% |
| Cc1ccc(NC(=O)CSc2nnc(-c3cnccn3)n2Cc2ccco2)cc1C | 3.68% |
| NC1=CC(=O)C(=O)c2cccnc21 | -3.65% |
| Cc1cc(Nc2ccc(C)c(C)c2)n2ncnc2n1 | 30.4% |
| CCc1ccccc1OCC(=O)Nc1nnc(C2CC2)s1 | -8.55% |
| COc1ccc(C2C(C#N)=C(N)Oc3n[nH]c(C)c32)cc1CN1CCN(c2ccc(F)cc2)CC1 (stereo not drawn) | -93.4% (active) |
| C[C@@H]1CN([C@@H](C)CO)C(=O)c2cc(NS(C)(=O)=O)ccc2O[C@@H](C)CCCCO[C@H]1CN(C)C(=O)Nc1ccc2c(c1)OCO2 | 11.4% |
| Fc1ccccc1/C=N/Nc1cc(N2CCCCC2)ncn1 | 11.8% |
| Nc1nnc(SCC(=O)NCC(=O)Nc2ccc(F)c(F)c2F)s1 | -119% (active) |
| CCOC(=O)c1c(C)[nH]c(C)c1C(=O)COC(=O)/C=C/c1cccc([N+](=O)[O-])c1 | -1.51% |
| Cc1ccc(OS(=O)Nc2cccc3nccnc23)cc1 (stereo not drawn) | -73.2% (active) |
| COc1cccc(-n2c(SCC(=O)NC3CCCCC3)nc3n[nH]c(C)c3c2=N)c1 | 13.7% |
| C=CCn1nc(C(=O)OCC)cc1-c1sc(NC(=O)c2ccccc2)nc1C | 21.3% |
| O=C(COc1ccc(S(=O)(=O)N2CCCC2)cc1[N+](=O)[O-])N1CCCCC1 | -5.01% |
| Cc1ccccc1C(=O)Nc1cccc(-c2nnc(SCC(=O)O)n2C)c1 | -82.3% (active) |
| CCOC(=O)N1CCN(Cc2nc(N)nc(Nc3ccc(C)cc3)n2)CC1 | -78.5% (active) |
| CN(Cc1ccccc1)C(=O)CCC1CCN(C(=O)c2ccco2)CC1 | -7.93% |
| O=C(Nc1ccc(N2CCCCC2)cc1)c1cc(S(=O)(=O)N2CCOCC2)ccc1F | -0.576% |
| C=CCn1c(C23CC4CC(CC(C4)C2)C3)n[nH]c1=S | -5.08% |
| CCC1CCC2(CC1)NC(=O)N(CC(=O)Nc1ccc(OC)cc1)C2=O (stereo not drawn) | 10.2% |
| COc1cc(CN2CCC(n3nccc3NC(=O)CCCc3ccccc3)CC2)ccc1O | -32.8% |
| O=C1NN(c2ccccc2)C(=O)/C1=C/c1ccc(-c2cccc(C(=O)O)c2)o1 | 28.7% |
| O=C1c2ccccc2C(=O)N1CCCc1nc(-c2ccccc2)no1 | 6.34% |
